D3 antag = qHTS of D3 Dopamine Receptor Antagonist: qHTS; D3R cells, DiscoveRx beta-arrestin luminescence, antagonist mode; hits give low values; max response, negative = inhibition, %; hit rate 2.5% among 360,000; in the data active = max response below about -50%; inconclusive = no clear call, values can overlap the other calls; also: % is scaled to controls: 0 for no effect and ±100 for the full control effect
Target sequence (P35462 whole entry, looked up): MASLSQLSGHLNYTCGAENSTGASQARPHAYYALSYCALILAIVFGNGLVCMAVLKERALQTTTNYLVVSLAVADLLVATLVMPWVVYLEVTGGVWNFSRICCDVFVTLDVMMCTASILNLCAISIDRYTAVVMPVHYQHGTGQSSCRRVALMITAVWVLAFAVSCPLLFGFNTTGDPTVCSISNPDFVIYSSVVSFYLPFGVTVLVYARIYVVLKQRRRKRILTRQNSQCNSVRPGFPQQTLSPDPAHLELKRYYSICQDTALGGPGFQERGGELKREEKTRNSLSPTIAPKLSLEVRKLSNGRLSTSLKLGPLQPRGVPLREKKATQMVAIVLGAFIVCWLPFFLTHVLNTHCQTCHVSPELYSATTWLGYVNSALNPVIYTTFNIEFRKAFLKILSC
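Cells expressing the human receptor were seeded at 1500 cells/well, incubated overnight at 37 degrees C in 5% CO2, then exposed to library compounds with dopamine controls for 90 minutes at 37 degrees C before luminescent detection.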
ATXN2 expr inh = Primary qHTS for Inhibitors of ATXN expression | HEK-293 ATXN2-luciferase reporter, luminescence, 24 h | Potency, µM (highest dose often 57 µM), inactives show top-dose activity change, negative = inhibition, most hits filed as inhibitors | hit rate 0.72% among 360,000; also: potency is read from the fitted curve at half-maximal effect; % is scaled to controls: 0 for no effect and ±100 for the full control effect; nearly all actives have a fitted effect of over 55% in size
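qHTS (up to 57 uM final) was run with 24 h compound exposure of reporter cells at 37 °C. Each well was multiplexed: SteadyGlo luminescence measured ATXN2-luciferase expression after a fluorogenic Gly-Phe-AFC viability readout (25 uM final).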
HepG2 tox = qHTS for Inhibitors of TGF-b: Cytotox Counterscreen; HepG2 CAGA-GFP viability, ATP luminescence, 18 h; Potency, µM (highest dose often 46.1 µM), for the others: at the top dose activity change, negative = cytotoxicity, usual class: cytotoxic; hit rate 0.76% among 410,000; also: potency is read from the fitted curve at half-maximal effect
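HepG2 CAGA-GFP cells (1000/well, DMEM with 1% FBS) received compound, then TGF-beta at 500 pg/mL final, and were incubated 18 hours at 37 degrees C. Viability was read by CellTiter-Glo luminescence. Media-only wells were set as complete cell-killing and DMSO as no toxicity.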
ATXN viability = Viability Counterscreen for Primary qHTS for Inhibitors of ATXN expression; hit rate 0.49% among 400,000; Potency, µM (top dose mostly 56.7 µM), usual class: cytotoxic; S2 cells (HEK-293 line with an ATXN2-luciferase reporter) viability, CellTiter-Fluor protease fluorescence, 24 h; also: potency is read from the fitted curve at half-maximal effect; nearly all actives have a fitted effect of over 40% in size
D3 ag = qHTS of D3 Dopamine Receptor Agonist: qHTS. D(3) dopamine receptor (Homo sapiens), P35462. AID 652048, 2013. max activation, %. D3R DiscoveRx beta-arrestin cells, luminescence, 90 min. hit rate 0.58% among 410,000; in the data active = max activation above about 30%; also: 0% is about no effect
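Cells at 1500/well, incubated overnight, then treated with pinned compounds (dopamine as control) for 90 min at 37 degrees C. DiscoveRx reagent added for 30 - 60 minutes at room temperature; luminescence read.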
TGFb inhibitor = qHTS for Inhibitors of TGF-b | Potency, µM (series often up to 46.1 µM), for the others: at the top dose activity, negative = inhibition, most hits filed as inhibitors | HepG2 CAGA-GFP TGF-b/SMAD3 reporter, GFP fluorescence, 18 h; TGF-beta stimulated, 500 pg/mL final | AID 588855, 2011 | hit rate 1.2% among 410,000; also: potency is read from the fitted curve at half-maximal effect; % is scaled to controls: 0 for no effect and ±100 for the full control effect; nearly all actives have a fitted effect of over 65% in size
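Using HEPG2 CAGA-GFP reporter cells at 1000 cells/well, we pinned test compounds, stimulated with recombinant TGF-beta (500 pg/mL final) and measured total well GFP after 18 h.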
Numbers without * were called inactive; i = inactive; ? = inconclusive; . = not tested or not shown; [ ] = remark or other dose. An excerpt weighted towards active compounds, which were near 4.7% of everything screened. Unless noted, calls follow the shape of the dose curve; as a rule, active = well fitted curve in the direction sought with a large enough effect; inconclusive = small, poorly fitted or top-dose-only effect, or another doubt; inactive = no such curve, though single readings can be large; an effect the other way counts as inactive or inconclusive.

SMILES | D3 antag | ATXN2 expr inh | HepG2 tox | ATXN viability | D3 ag | TGFb inhibitor
COc1ccccc1CCNCc1ccc(OC)c(OCc2ccccc2)c1 | ? | ? | -65% | ? | -62 | 1%
Cc1ccc(Cn2c(=O)n(Cc3ccc(Cl)cc3)c(=O)c3cccnc32)cc1 | . | -5% | -16% | i | -3 | 0%
CC1CCCCN1S(=O)(=O)c1ccc(C(=O)Nc2nnc(-c3ccccc3Cl)o2)cc1 (stereo unspecified) | -71* | ? | 6% | i | 5 | -22%
O=C(CSc1ccc2ccccc2c1)NCCc1ccc(O)c(O)c1 | 12 | 1% | -10% | . | 69* | -29%
Cc1ccc(-c2noc(CCC(=O)NC3CCN(Cc4ccccc4)CC3)n2)cc1 | 1 | -18% | -22% | i | -2 | 4%
O=C(NCc1ccccc1Cl)c1ccc2c(c1)N(Cc1ccccc1)CCS2 | . | 6% | -6% | i | -3 | 0%
O=C(CS(=O)(=O)c1cccc2nsnc12)N1CCN(c2ccccc2F)CC1 | . | 0% | -66% | i | 0 | 16µM*
O=S(=O)(O)c1ccc(N=Nc2ccccc2)cc1 | -29 | 3% | -20% | i | -19 | -8%
Cc1ccc(S(=O)(=O)N2CC3(O)CN(C(=O)OC(C)C)N(C(=O)OC(C)C)CC3(OC(=O)NCc3ccccc3F)C2)cc1 (stereo unspecified) | 54 | 0% | -31% | 22µM* | 2 | ?
CC(=O)Oc1ccc2ccccc2c1C(NC(=O)C(C)C)c1cccc([N+](=O)[O-])c1 (stereo unspecified) | -20 | -35% | -23% | i | -2 | ?
CCOC(=O)c1c(C)n(-c2ccccc2)c2ccc(OC(=O)COc3ccc(Cl)cc3)cc12 | . | 4% | 6% | i | -11 | 0%
COc1ccc(Oc2ccc(/C=C/C(=O)c3ccc(O)cc3)cc2[N+](=O)[O-])cc1 | ? | 22µM* | -98% | . | 4 | 16µM*
CCCCNC1C(CC)C(CCC)C(C#N)(C#N)C1(C#N)C#N (stereo unspecified) | -17 | -35% | -54% | ? | -6 | 10µM*
Cc1ccc(C)c(N2CCN(C(=O)C3CCN(C(=O)c4cc5sccc5n4C)CC3)CC2)c1 | . | . | -19% | . | 16 | 10µM*
COc1cccc(N2CCN(c3ncnc4c3cnn4-c3ccc(C)cc3C)CC2)c1 | -16 | 7.9µM* | -60% | 10µM* | 39* | ?
CCN1CCN(c2cc(-c3ccc(F)cc3)c3c(n2)CCCCCC3)CC1 | . | 0%[25.6 µM] | . | ? | -22 | .
Nc1nc(NCCc2ccccc2)c2[nH]cnc2n1 | . | . | -37% | . | . | 1%
COc1cc(/C=C2/SC(=S)NC2=O)ccc1OS(=O)(=O)c1ccc(C)cc1 | 3 | -16%[11.3 µM] | -16% | i | 2 | 16µM*
CC(C)(C)NC(=S)Nc1ccc(Nc2ccccc2)cc1 | ? | -14% | 13µM* | ? | 11 | ?
CCOC(=O)c1c(C)[nH]c(C)c1S(=O)(=O)NCCN1CCN(c2ccccc2F)CC1 | -58* | -15% | -33% | i | -15 | -8%
NCCCC[C@H](NC(=O)[C@@H]1CCCN1C(=O)[C@@H]1CSSC[C@H](NC(=O)CNC(=O)CNC(=O)CN)C(=O)N[C@@H](Cc2ccc(O)cc2)C(=O)N[C@@H](Cc2ccccc2)C(=O)N[C@@H](CCC(N)=O)C(=O)N[C@@H](CC(N)=O)C(=O)N1)C(=O)NCC(N)=O | . | . | . | i | -16 | .
CC1(C)S[C@@H]2[C@H](NC(=O)COc3ccccc3)C(=O)N2C1C(=O)OCC1CCCCC1 (stereo partly specified) | -13 | 4% | -5% | i | -9 | ?
O=c1[nH]c(Nc2ccccc2Cl)cc2ccccc12 | 19 | 4% | -5% | i | 12 | -22%
CC(=O)c1ccc(Nc2cc(C)nc3c(C)cc(C)cc23)cc1 | 3 | ? | -95% | . | -8 | 11µM*
COc1ccccc1N1CCN(CCC(=O)Nc2ccc(F)cc2)CC1 | -98* | -11% | -2% | i | -18 | 3%
SMILES | D3 antag | ATXN2 expr inh | HepG2 tox | ATXN viability | D3 ag | TGFb inhibitor
COc1ccccc1C(=O)NCCN1CCN(c2ccccc2)CC1 | 0 | . | -4% | i | 42* | -2%
COc1ccc(-c2cc(C(F)(F)F)nc(S(=O)(=O)CCC(=O)N3CCOCC3)n2)cc1 | -14 | ? | 7% | ? | -24 | -8%
CCn1ccc2cc(S(=O)(=O)N3CCCN(C(=O)NCC(C)C)CC3)ccc21 | . | -1% | -13% | i | 2 | 0%
Cc1c(C(=O)O/N=C(\N)c2ccccn2)cccc1[N+](=O)[O-] | -16 | -19% | 10% | i | -16 | 35%
Cn1c(NCc2cccnc2)nc2cc(-c3ccc(C(=O)N4CCOCC4)cc3)sc2c1=O | -78* | -1% | -4% | i | -14 | 19%
COc1ccc2c(c1)N(C[C@H](C)CN(C)C)c1ccccc1S2 | -106* | ? | -39% | ? | -93 | -9%
Cn1c(-c2sccc2OCc2ccccc2)n[nH]c1=S | -54* | 3% | 2% | i | -3 | 5%
COc1ccccc1-c1cnc(C(O)c2ccccc2)[nH]1 (stereo unspecified) | 0 | 0% | -22% | i | -11 | 0%
CCOC(=O)c1sc(N2C(=O)c3oc4ccc(F)cc4c(=O)c3C2c2ccc(C)cc2)nc1C (stereo unspecified) | . | . | 8% | . | . | 6%
CCN(CC)S(=O)(=O)c1cc(NC(=O)CSc2nnc(N)s2)ccc1C | -19 | . | -19% | i | 0 | -14%
O=C(NCCN1CCC(n2c(=O)[nH]c3ccccc32)CC1)c1ccc(OC(F)(F)F)cc1 | -86* | -18% | . | i | -12 | .
O=C(NCc1ccc2c(c1)OCO2)c1nc(S(=O)(=O)Cc2ccccc2F)ncc1Cl | -92* | . | 16µM* | . | 3 | 11µM*
CCOc1ccc(S(=O)(=O)N2CCN(Cc3nc4ccc(C)cc4o3)CC2)cc1 | . | -23% | -19% | i | -15 | ?
Cc1ccc(C(=O)CC2(O)C(=O)N(CCc3ccccc3)c3ccc(Cl)cc32)cc1 (stereo unspecified) | . | ? | 11µM* | ? | 4 | 18µM*
NC(=O)OC[C@@H]1[C@H](NC(=O)/C(=N\OCC(=O)O)c2csc(N)n2)C(=O)N1S(=O)(=O)O | . | . | . | . | 1 | .
CCN(CC)CCC(C)OC(c1ccccc1)c1ccccc1 (stereo unspecified) | -53* | . | 3% | ? | -4 | 6%
Cc1ccc(-n2ncc3c(Nc4ccc5c(c4)OCCO5)ncnc32)cc1C | . | 3% | -31% | i | 48* | 4%
CCc1nc2c(OCCC3CCCCC3)cccn2c1N(C)C(=O)c1ccc(C)cc1 | -56* | ? | 20µM* | ? | -18 | ?
CCCCCCN1C[C@H](n2cc(C3CC3)nn2)[C@@H](O)C[C@@H]1c1ccc(OC)cc1 | -20 | ? | -99% | 25µM* | -11 | ?
CCC(=O)Nc1ccc(-c2nnc3c4ccccc4c(C)nn23)cc1 | . | . | -1% | . | -4 | 3%
CCCC(=O)Nc1nnc(SCc2cc(=O)c3ccc(C)cc3[nH]2)s1 | . | -25% | -19% | ? | -3 | -28%
CC(=O)Nc1ccc(CN2CCN(c3cccc(C(F)(F)F)c3)CC2)cc1 | -92* | -2% | -5% | ? | -59 | -10%
CCOC(=O)CCCCNCc1ccccc1 | -70* | 0% | 2% | i | -17 | -11%

Source: PubChem (National Center for Advancing Translational Sciences (NCATS))
